Assay outcomes as filed in PubChem BioAssay.
A selection: hits, their analogues and other compounds. The true share with any hit is near 19%.
DT40 TDP1 CPT = DT40-hTDP1 cell growth loss with CPT. hit rate 12% among 420,000. chicken DT40 Tdp1-/-;hTDP1 cells + 20 nM CPT, ATP luminescence, 48 h. Potency, µM (titrated, usually from 46.2 µM), without a hit: at the top dose activity change, negative = growth inhibition, usual class: inhibitors. AID 686979; also: potency is read from the fitted curve at half-maximal effect; nearly all actives have a fitted effect of over 55% in size
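Cell growth measured by CellTiter-Glo luminescence after a minimum 48 h, 37 C compound exposure with 20 nM CPT in Tdp1-knockout DT40 cells stably expressing hTDP1, seeded 400/well; qHTS titration format.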
IL-1B inflam inh = blocks inflammasome-driven IL-1 beta release; hit rate 4.7% among 360,000; activity change, % at 57.5 µM; THP-1 LPS/ATP IL-1B secretion, AlphaLISA, 16 h; stronger effect = lower value; AID 743279; in the data active = activity change below about -50%; inconclusive = mostly about -30% to -49%
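Secreted IL-1B measured by AlphaLISA bead assay after 16 h compound exposure of THP-1 cells; compounds (final up to 57.5 uM) added 1 h before LPS (250 ng/mL) and ATP (1.25 mM) stimulation; lower signal means less secretion.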
HT1080 IDH1KD tx = HT-1080 IDH1 knockdown cell toxicity (counter line); HT-1080 IDH1 knockdown viability, ATP luminescence, 48 h; Potency, µM (titrated, usually from 46.1 µM), for inactives: at the top dose activity, negative = toxicity, usual class: cytotoxic; hit rate 2% among 360,000;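 also: potency is read from the fitted curve at half-maximal effect; 0% = DMSO wells and -100% = cell-free medium wells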
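CellTiter-Glo luminescence after 48 h compound exposure at 37 degrees C of IDH1-knockdown HT-1080 cells in 5% FBS RPMI. %Activity scaled between DMSO wells and cell-free media wells, with curves fitted and assigned curve classes.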
HT1080-NT tox = kills 2HG-producing HT-1080-NT fibrosarcoma cells. Potency, µM (series often up to 46.1 µM), inactives show top-dose activity, negative = less viability, most hits filed as cytotoxic. hit rate 1.6% among 360,000. AID 686970. HT-1080-NT fibrosarcoma viability, CellTiter-Glo ATP luminescence, 48 h;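 also: NT is the 2HG producing partner of a matched IDH1 knockdown line; potency is read from the fitted curve at half-maximal effect; 0% = DMSO-treated cells and -100% = media-only wells without cells; nearly all actives have a fitted effect of over 55% in size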
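Fibrosarcoma NT cells, 750 per well in 5% FBS RPMI, were exposed to compound for 48 hours. Viability: CellTiter-Glo luminescence.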
DT40 TDP1 no CPT = qHTS for Inhibitors of human tyrosyl-DNA phosphodiesterase 1 (TDP1): qHTS in cells in absence of CPT; DT40 Tdp1-/- hTDP1 cells, no CPT, ATP luminescence, 48 h; Potency, µM (series often up to 46.2 µM), for the others: at the top dose activity change, negative = growth inhibition, hits mostly inhibitors; hit rate 15% among 420,000; also: potency is read from the fitted curve at half-maximal effect; nearly all actives have a fitted effect of over 55% in size
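Luminescent ATP content (CellTiter-Glo) served as the growth readout. Knockout chicken DT40 cells expressing human TDP1 were exposed to compounds without camptothecin for a minimum 48 hr at 37 °C.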
Numbers without * were called inactive; i = inactive; u = inconclusive; x = no result given. Unless noted, calls follow the shape of the dose curve; as a rule, active = well fitted curve in the direction sought with a large enough effect; inconclusive = small, poorly fitted or top-dose-only effect, or another doubt; inactive = no such curve, though single readings can be large; an effect the other way counts as inactive or inconclusive. Unless noted, % is scaled to controls: 0 for no effect and ±100 for the full control effect.

SMILES	DT40 TDP1 CPT	IL-1B inflam inh	HT1080 IDH1KD tx	HT1080-NT tox	DT40 TDP1 no CPT
CCN(CC)CCNC(=O)c1cc2c(-c3cccc(OC)c3)nn(C)c2s1	u	-79*	u	u	u
CCCCC[C@H](C)N1C[C@@H](COCc2ccccc2)Oc2cc(N3CCC[C@@H]3COC)ccc2S1(=O)=O	21µM*	42	16%	11%	18µM*
COCCCNC(=O)c1c(N)n(/N=C/c2ccccn2)c2nc3ccccc3nc12	10µM*	u	15%	1%	10µM*
Cc1ccccc1NC(=O)/C(=C/c1ccccc1)c1ccccc1	21µM*	1	-9%	2%	12µM*
O=C(OCC(=O)N1CCN(c2ccccc2)CC1)c1nc(Cl)ccc1Cl	7%	8	3%	6%	-28%
CC(=O)Nc1ccc(NC(=O)CN(c2ccc([N+](=O)[O-])cc2)S(=O)(=O)c2ccccc2)cc1	-3%	-10	0%	-2%	-15%
CCSc1nnc(NC(=O)CSc2nccn2-c2cc(C)cc(C)c2)s1	-3%	4	13%	19%	-3%
CCCc1nc2ccccc2c(=O)n1-c1c(C)n(C)n(-c2ccccc2)c1=O	26µM*	31	8%	16%	18µM*
Cc1nn(C(=O)c2cccc(F)c2)c(C)c1S(=O)(=O)N1CCOCC1	-16%	x	x	x	-15%
Cc1ccc(N/C(N)=N/c2nc(CSc3nnc(C)s3)cc(=O)[nH]2)c(C)c1	0.65µM*	68	4.1µM*	2.6µM*	0.82µM*
Cc1ccc(C(OCC(O)CN2CCCCC2CO)c2ccccc2)cc1 (centres undefined)	-22%	u	2%	2%	-2%
Cc1c(C(=O)N(Cc2cccc(Br)c2)C2CCS(=O)(=O)C2)oc2ccc(F)cc12 (centres undefined)	u	-25	u	u	u
CCC(C)(C)C1CCC2(CC1)NC(=O)N(CC(=O)N(C)CCOc1ccc(Cl)cc1)C2=O (centres undefined)	u	18	0%	1%	23µM*
CN1CCN(Cc2c(O)ccc3c(=O)c(Oc4ccccc4Cl)c(C(F)(F)F)oc23)CC1	u	8	-12%	-4%	-7%
Cc1ccc(NC(=O)c2ccccc2OCC(=O)Nc2ccccc2F)cc1S(=O)(=O)N(C)C	16µM*	-18	u	-24%	21µM*
COc1cccc(NC(=O)c2nc(S(C)(=O)=O)ncc2Cl)c1	1µM*	-101*	8.2µM*	5.2µM*	0.65µM*
O=C(CSc1ccccc1F)NCCN1C(=O)CSC1=O	0%	-2	1%	-1%	-19%
Cc1oc2ccc(O)c(CN3CCCC(C)C3)c2c1C(=O)Nc1ccccc1 (centres undefined)	10µM*	x	x	x	16µM*
O=S(=O)(c1cccc(-c2nnc(SCc3ccc(Cl)cc3)o2)c1)N1CCCCC1	8.2µM*	5	-3%	0%	23µM*
COC(=O)Nc1nn(-c2ccc(OC)cc2)c(=O)c(C#N)c1C	-7%	15	5%	-6%	-2%
O=C(Nc1ccc(Oc2cccnc2)nc1)c1ccc(C(F)(F)F)cc1	u	u	u	-17%	15µM*
CC(=O)N1CCC2(CCCN(c3ccccc3)C2)CC1	4%	x	x	x	-14%
Cc1ccc(OCCCCn2c(CO)nc3ccccc32)cc1	23µM*	-52*	u	-7%	u
CC(=O)Oc1ccccc1Cn1c(C)c(C(=O)NCc2cccc([N+](=O)[O-])c2)sc1=O	u	-24	-13%	-10%	21µM*
Cc1ccc(C(=O)Nc2c(C)nc3ccccn3c2=O)cc1C	-22%	x	x	x	-22%
CCCCN1/C(=C/c2cccc[n+]2C)Sc2cc(NC(C)=O)ccc21	-5%	8	-1%	15%	-14%
Cc1nc2cccnc2n1C1CCN(C(=O)Nc2ccccc2C(F)(F)F)CC1	0%	x	x	x	6%
